Test results from PubChem BioAssay (EPA / NIEHS).
Records with an inconclusive call do not appear. Activity calls are given as the source filed them. How the source made its calls: active means hit-call score of the fitted dose curve at least 0.9, where 1 is the maximum; inconclusive means response in the unintended direction; inactive means score below 0.9.

Columns and labels:
[1] = target: chimpanzee Androgen Receptor (AR), AR (gene 747460) (UniProt O97775); experiment: NVS_NR_cAR: NovaScreen (NVS) Nuclear Receptor Binding Assay for chimpanzee Androgen Receptor (AR) (AID 2283346);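 further: radioligand displacement from AR measured by scintillation counting in a cell-free assay; a loss of bound radioligand signal versus DMSO counts as binding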
Method in brief: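 Radioligand binding to chimpanzee AR expressed in Sf9/Sf21 cells, cell-free, measured 72 h after dosing by lysate-based scintillation counting. Loss of signal vs DMSO; initial duplicate screen at 25 uM, actives retested in concentration series.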

[2] = target: Androgen Receptor/SRC-1 Co-activator, AR (gene 367) (UniProt P10275); experiment: OT_AR_ARSRC1_0960: Odyssey Thera (OT) 16-hour HEK293T Protein-Complementation Assay for Androgen Receptor/SRC-1 Co-activator (AID 2283353);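 further: actives raise the signal above DMSO so potency reflects increased AR and SRC-1 complex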
Method in brief: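 HEK293T cells stably expressing AR and SRC-1 fused to split Venus YFP fragments via (Gly4Ser)2 linkers were dosed for 16 h. Nuclear/cytoplasmic fluorescence ratio at 488 nm, ≥400 cells per image, fitted for gain of signal versus DMSO.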

[3] = target: Androgen Receptor/SRC-1 Co-activator, AR (gene 367) (UniProt P10275); experiment: OT_AR_ARSRC1_0480: Odyssey Thera (OT) 8-hour HEK293T Protein-Complementation Assay for Androgen Receptor/SRC-1 Co-activator (AID 2283354);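 further: hits raise the complementation signal above DMSO so AC50 marks enhancers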
Method in brief: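 HEK293T cells stably expressing AR and SRC-1 fused to Venus YFP fragments, imaged 8 h after dosing. Complementation fluorescence scored as nuclear/cytoplasmic ratio at 488 nm in at least 400 cells per image; gain fitted versus DMSO.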

[4] = target: rat Glycine Receptor, Strychnine-sensitive (GlyRStrySens), Glra1 (gene 25674) (UniProt P07727); experiment: NVS_LGIC_rGlyRStrySens: NovaScreen (NVS) Ligand-Gated Ion Channel Assay for rat Glycine Receptor, Strychnine-sensitive (GlyRStrySens) (AID 2283341)
Method in brief: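 Radioligand displacement on rat spinal cord membranes, 1 hr, filter scintillation read-out. Single-concentration duplicate screen at 25 uM; chemicals meeting threshold (e.g., 30% inhibition) rerun in concentration-response up to 50 uM. Loss of binding fitted versus DMSO.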

[5] = target: bovine Estrogen Receptor (ER), ESR1 (gene 407238) (UniProt P49884); experiment: NVS_NR_bER: NovaScreen (NVS) Nuclear Receptor Binding Assay for bovine Estrogen Receptor (ER) (AID 2283345);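 further: actives lower the bound radioligand count which means they displace the ER ligand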
Method in brief: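 Scintillation counting of displaced radioligand gave the readout; bovine uterine membrane extract supplied the receptor. Measured 18 h post-dose, normalized to DMSO baseline. Single 25 uM duplicate screen preceded concentration-response follow-up.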

[6] = target: Estrogen receptor (Homo sapiens) (UniProt P03372); experiment: OT_ER_ERaERa_1440: Odyssey Thera (OT) 24-hour HEK293T Protein-Complementation Assay for Estrogen Receptor-alpha/-alpha Homodimer (AID 2283349);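 further: hits raise fluorescence above DMSO for agonists and antagonists alike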
Method in brief: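 HEK293T cells stably expressing the human ER alpha ligand-binding domain (aa 310-547) as a homodimer PCA were dosed for 24 hours. Fluorescence intensity was read by laser scanning cytometry, and gain of signal was fitted relative to DMSO vehicle.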

[7] = target: T1, Estrogen receptor (Homo sapiens) + Estrogen receptor beta (Homo sapiens) (UniProt P03372+Q92731); experiment: OT_ER_ERaERb_0480: Odyssey Thera (OT) 8-hour HEK293T Protein-Complementation Assay for Estrogen Receptor-alpha/-beta Heterodimer (AID 2283352)
Method in brief: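 Fluorescence intensity readout from a protein-fragment complementation reporter in HEK293T; ER-alpha/ER-beta LBD heterodimer. Dosing 8 h. Gain-of-signal fit relative to DMSO negative control; laser scanning cytometry of whole-well cell population.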

[8] = target: T1, Estrogen receptor (Homo sapiens) + Estrogen receptor beta (Homo sapiens); experiment: OT_ER_ERaERb_1440: Odyssey Thera (OT) 24-hour HEK293T Protein-Complementation Assay for Estrogen Receptor-alpha/-beta Homodimer (AID 2283356);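 further: heteromer of ER alpha and ER beta binding domains; hits raise reporter fluorescence and both agonists and antagonists give an increase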
Method in brief: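 Readout: mean fluorescence intensity in nucleus (agonists) or nucleus plus cytoplasm (antagonists), read by laser scanning cytometer after 24 h compound exposure of HEK293T cells carrying ERα/ERβ LBD fragment-complementation constructs; DMSO baseline.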

[9] = target: Estrogen receptor beta (Homo sapiens) (UniProt Q92731); experiment: OT_ER_ERbERb_0480: Odyssey Thera (OT) 8-hour HEK293T Protein-Complementation Assay for Estrogen Receptor-beta/-beta Homodimer (AID 2283357);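 further: active means signal gain over DMSO baseline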
Method in brief: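 Fluorescence intensity, nuclear for agonists and nuclear plus cytoplasmic for antagonists, was quantified by laser scanning cytometry versus vehicle after 8 h treatment. The cells were HEK293T stably carrying ER beta LBD fragment-complementation partners.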

[10] = system: guinea pig Histamine Receptor (H2), gene 100729734; experiment: NVS_GPCR_gH2: NovaScreen (NVS) G Protein-Coupled Receptor Assay for guinea pig Histamine Receptor (H2) (AID 2283342)
Method in brief: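 Radioligand displacement on guinea pig striatal membranes, 1 h after dosing, filter-based scintillation counting; loss of signal versus DMSO. Single-point screen at 25 uM in duplicate, then concentration-response up to 50 uM.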

NCBI gene 100848466 = experiment: NVS_NR_bPR: NovaScreen (NVS) Nuclear Receptor Binding Assay for bovine Progextron Receptor (PR) (AID 2283343)
Method in brief: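 Bovine uterine membrane preparation; radioligand displacement read by scintillation counting 18 h after dosing. Primary screen single concentration, 25 uM, in duplicate; actives followed up in concentration series. Signal loss versus DMSO baseline.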

[11] = target: Estrogen receptor (Homo sapiens) (UniProt P03372); experiment: NVS_NR_hER: NovaScreen (NVS) Nuclear Receptor Binding Assay for human Estrogen Receptor (ER) (AID 2283348)
Method in brief: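 Radioligand competitive displacement binding to estrogen receptor from MCF7 extract, cell-free; 18 h after dosing, scintillation read-out. Primary screen in duplicate at 25 uM; actives followed up in concentration series; loss of signal vs DMSO.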

[12] = target: Bile acid receptor (Homo sapiens) (UniProt Q96RI1); experiment: NVS_NR_hFXR_Antagonist: NovaScreen (NVS) Nuclear Receptor Binding Assay for human Farnesoid X Receptor Antagonism (FXR) (AID 2283350)
Method in brief: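 Cell-free TR-FRET ligand-binding read-out on human FXR (NR1H4) in antagonist mode, measured 1 h after dosing. Primary screen in duplicate at 25 uM, actives retested in concentration series; signal loss scored versus DMSO.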

Estrogen receptor beta (Homo sapiens), sequence (Q92731 whole entry, looked up, the tested form may be a part): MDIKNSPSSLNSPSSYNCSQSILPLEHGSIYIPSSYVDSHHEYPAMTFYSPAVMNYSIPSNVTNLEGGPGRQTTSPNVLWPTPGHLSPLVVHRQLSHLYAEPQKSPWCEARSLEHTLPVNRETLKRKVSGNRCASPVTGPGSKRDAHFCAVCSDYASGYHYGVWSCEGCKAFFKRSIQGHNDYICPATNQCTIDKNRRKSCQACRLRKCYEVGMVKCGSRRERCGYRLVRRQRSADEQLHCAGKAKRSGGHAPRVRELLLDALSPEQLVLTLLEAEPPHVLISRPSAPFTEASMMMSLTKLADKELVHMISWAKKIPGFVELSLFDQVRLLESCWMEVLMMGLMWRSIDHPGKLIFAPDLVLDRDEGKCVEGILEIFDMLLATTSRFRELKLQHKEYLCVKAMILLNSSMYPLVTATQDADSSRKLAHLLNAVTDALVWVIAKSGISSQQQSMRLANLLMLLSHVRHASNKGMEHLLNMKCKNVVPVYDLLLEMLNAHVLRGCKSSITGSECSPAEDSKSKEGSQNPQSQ
chimpanzee Androgen Receptor (AR), AR (gene 747460), sequence (O97775 whole entry, looked up): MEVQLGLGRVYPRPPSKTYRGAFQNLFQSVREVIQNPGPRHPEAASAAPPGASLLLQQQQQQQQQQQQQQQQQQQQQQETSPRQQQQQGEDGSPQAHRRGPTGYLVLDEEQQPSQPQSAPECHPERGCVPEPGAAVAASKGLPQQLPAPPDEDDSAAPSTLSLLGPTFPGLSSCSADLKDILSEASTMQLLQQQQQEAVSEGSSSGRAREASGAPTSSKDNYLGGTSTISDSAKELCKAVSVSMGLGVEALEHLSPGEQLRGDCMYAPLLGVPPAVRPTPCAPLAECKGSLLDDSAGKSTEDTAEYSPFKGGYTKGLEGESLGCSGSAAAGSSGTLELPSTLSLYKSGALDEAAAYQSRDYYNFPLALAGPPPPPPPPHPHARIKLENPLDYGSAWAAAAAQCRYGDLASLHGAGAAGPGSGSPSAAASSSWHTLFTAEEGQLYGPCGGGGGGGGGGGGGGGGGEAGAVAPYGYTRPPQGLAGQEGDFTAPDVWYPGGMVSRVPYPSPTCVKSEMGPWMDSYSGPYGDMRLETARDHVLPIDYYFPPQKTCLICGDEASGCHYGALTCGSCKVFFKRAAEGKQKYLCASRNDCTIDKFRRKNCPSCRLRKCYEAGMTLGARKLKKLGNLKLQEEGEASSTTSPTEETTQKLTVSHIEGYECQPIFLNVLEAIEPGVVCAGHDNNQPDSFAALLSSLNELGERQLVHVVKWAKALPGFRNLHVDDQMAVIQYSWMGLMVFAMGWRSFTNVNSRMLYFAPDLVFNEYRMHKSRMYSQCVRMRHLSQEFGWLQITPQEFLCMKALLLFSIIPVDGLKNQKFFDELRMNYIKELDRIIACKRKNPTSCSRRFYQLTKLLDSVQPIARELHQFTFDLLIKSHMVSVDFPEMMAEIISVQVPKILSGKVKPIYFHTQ
T1 sequence (P03372 whole entry, looked up, the tested form may be a part): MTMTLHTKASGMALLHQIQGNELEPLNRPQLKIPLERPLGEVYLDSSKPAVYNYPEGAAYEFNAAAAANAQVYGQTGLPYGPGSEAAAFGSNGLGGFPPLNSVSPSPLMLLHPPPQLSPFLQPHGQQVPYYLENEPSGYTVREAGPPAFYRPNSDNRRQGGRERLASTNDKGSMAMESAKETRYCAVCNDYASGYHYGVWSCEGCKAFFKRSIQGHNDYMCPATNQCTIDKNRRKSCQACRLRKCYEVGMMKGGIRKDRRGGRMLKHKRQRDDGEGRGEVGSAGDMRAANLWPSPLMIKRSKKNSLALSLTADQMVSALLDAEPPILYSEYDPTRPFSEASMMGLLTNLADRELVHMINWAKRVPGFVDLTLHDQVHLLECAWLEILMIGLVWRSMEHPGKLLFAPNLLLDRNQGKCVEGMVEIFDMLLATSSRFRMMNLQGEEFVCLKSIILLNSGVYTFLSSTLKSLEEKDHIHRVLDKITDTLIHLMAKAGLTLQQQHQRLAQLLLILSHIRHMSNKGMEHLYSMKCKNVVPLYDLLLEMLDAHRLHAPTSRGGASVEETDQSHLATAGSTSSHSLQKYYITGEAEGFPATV
T1 sequence (Q92731 whole entry, looked up, the tested form may be a part): as the sequence (Q92731 whole entry, looked up, the tested form may be a part) above
Estrogen receptor (Homo sapiens), sequence (P03372 whole entry, looked up, the tested form may be a part): as the sequence (P03372 whole entry, looked up, the tested form may be a part) above
Androgen Receptor/SRC-1 Co-activator, AR (gene 367), sequence (P10275 whole entry, looked up, the tested form may be a part): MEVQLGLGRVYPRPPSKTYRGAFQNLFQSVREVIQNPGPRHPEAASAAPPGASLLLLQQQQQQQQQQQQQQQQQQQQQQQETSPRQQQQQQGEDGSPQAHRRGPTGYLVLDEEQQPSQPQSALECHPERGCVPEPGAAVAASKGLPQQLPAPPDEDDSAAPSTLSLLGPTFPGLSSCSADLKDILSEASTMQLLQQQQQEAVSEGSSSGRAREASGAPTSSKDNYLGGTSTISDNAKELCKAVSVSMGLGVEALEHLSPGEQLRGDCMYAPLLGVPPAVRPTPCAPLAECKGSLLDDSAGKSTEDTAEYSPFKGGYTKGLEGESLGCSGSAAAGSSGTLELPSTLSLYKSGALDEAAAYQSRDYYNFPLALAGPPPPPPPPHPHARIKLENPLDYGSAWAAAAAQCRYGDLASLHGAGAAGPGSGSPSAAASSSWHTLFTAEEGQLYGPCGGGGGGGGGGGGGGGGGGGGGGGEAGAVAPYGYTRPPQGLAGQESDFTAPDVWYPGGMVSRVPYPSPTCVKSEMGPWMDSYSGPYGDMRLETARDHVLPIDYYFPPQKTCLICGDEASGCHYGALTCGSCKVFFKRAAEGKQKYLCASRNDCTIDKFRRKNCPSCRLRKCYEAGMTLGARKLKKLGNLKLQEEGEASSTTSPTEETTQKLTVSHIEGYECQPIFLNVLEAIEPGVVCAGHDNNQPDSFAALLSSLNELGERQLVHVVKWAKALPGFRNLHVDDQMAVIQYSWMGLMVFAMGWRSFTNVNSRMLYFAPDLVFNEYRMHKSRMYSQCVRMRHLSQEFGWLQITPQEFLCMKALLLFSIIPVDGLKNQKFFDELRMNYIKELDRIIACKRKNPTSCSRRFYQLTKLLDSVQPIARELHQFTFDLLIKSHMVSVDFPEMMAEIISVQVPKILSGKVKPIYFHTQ
bovine Estrogen Receptor (ER), ESR1 (gene 407238), sequence (P49884 whole entry, looked up): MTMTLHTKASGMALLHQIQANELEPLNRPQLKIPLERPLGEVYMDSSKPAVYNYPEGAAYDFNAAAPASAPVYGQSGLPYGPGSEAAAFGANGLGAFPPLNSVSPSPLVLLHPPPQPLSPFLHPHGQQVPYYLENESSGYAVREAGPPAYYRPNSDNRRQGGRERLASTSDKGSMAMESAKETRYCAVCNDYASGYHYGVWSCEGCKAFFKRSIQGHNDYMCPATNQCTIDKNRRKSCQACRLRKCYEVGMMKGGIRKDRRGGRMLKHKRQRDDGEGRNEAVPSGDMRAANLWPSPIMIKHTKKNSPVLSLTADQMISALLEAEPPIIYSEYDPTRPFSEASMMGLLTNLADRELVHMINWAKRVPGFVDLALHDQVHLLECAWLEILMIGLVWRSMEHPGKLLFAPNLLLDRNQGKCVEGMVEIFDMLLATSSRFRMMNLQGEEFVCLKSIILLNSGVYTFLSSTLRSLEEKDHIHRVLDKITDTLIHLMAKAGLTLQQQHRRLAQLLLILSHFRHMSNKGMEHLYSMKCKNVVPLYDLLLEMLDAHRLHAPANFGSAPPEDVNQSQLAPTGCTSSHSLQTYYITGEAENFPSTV
rat Glycine Receptor, Strychnine-sensitive (GlyRStrySens), Glra1 (gene 25674), sequence (P07727 whole entry, looked up): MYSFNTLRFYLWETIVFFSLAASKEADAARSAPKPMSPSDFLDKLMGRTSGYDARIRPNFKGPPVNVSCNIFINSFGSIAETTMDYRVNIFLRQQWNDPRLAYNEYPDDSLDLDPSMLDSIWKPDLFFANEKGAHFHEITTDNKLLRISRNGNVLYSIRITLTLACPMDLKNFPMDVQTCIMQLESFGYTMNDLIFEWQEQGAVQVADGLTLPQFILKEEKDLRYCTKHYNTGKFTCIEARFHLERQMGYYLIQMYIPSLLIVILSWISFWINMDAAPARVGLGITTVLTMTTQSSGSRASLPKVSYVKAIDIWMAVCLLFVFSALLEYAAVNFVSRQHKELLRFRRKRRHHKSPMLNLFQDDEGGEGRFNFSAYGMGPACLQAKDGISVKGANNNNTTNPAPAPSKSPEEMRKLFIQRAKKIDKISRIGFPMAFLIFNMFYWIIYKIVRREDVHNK
Bile acid receptor (Homo sapiens), sequence (Q96RI1 whole entry, looked up): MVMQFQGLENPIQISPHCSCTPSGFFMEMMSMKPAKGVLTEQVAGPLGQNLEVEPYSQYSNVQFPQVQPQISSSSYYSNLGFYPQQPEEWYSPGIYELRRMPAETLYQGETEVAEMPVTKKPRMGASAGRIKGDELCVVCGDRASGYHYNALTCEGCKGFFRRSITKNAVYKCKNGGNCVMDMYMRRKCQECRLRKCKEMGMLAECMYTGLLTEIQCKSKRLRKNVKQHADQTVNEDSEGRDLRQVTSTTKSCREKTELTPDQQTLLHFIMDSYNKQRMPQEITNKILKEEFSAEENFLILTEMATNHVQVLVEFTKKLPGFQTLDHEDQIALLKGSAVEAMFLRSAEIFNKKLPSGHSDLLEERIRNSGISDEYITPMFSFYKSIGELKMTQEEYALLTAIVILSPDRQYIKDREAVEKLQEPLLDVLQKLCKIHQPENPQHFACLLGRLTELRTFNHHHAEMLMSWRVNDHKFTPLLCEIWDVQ

Nc1ccc(Cl)cc1N
AC50 [1]: 25 µM (active)
outcome [2]: inactive
outcome [3]: inactive

Nc1ccc(Cc2ccc(N)cc2)cc1
outcome [4]: inactive

Cc1ccc([N+](=O)[O-])cc1
outcome [5]: inactive
outcome [6]: inactive
outcome [7]: inactive
outcome [8]: inactive
outcome [9]: inactive

O=C(N[C@H](c1ccccc1)[C@@H]1CN2CCC1CC2)c1c(Cl)ccc(C(F)(F)F)c1Cl
AC50 [10]: 3.16 µM (active)
outcome [9]: inactive

CN(C)[C@@H]1C(=O)C(C(N)=O)=C(O)[C@@]2(O)C(=O)C3=C(O)c4c(O)cccc4[C@@](C)(O)[C@H]3C[C@@H]12
outcome (NCBI gene 100848466): inactive
AC50 [1]: 37.4 µM (active)

CCC12COCN1COC2
outcome [6]: inactive

COP(=S)(OC)SCN1C(=O)c2ccccc2C1=O
outcome [10]: inactive
outcome [9]: inactive

CCOc1cccc(C2(N3CCN(c4ccccc4)CC3)CCC(C)CC2)c1 (stereo unspecified)
outcome [6]: inactive

Cn1cc(-c2ccccc2)c(=O)c(-c2cccc(C(F)(F)F)c2)c1
outcome [6]: inactive

[Cl-].[Cl-].[Hg+2]
AC50 [10]: 8.27 µM (active)
outcome [5]: inactive
outcome [1]: inactive
outcome [11]: inactive
outcome [6]: inactive
outcome [12]: inactive
outcome [8]: inactive
outcome [9]: inactive
